Activity calls are given as the source filed them. How the source made its calls: active means hit-call score of the fitted dose curve at least 0.9, where 1 is the maximum; inactive means score below 0.9.
How the values were obtained:
Conditions in all cases: mRNA level, 48 h; actives raise or lower the signal
[1] = read-out: CFLAR gene, CFLAR (gene 8837); experiment: LTEA_HepaRG_CFLAR: Life Technologies and Expression Analysis (LTEA) Assay for CFLAR gene using HepaRG (AID 2283455)
Summary of the method: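 Differentiated HepaRG cells in serum-free induction medium were exposed 48 h in duplicate to eight half-log concentrations up to 100 uM in 0.5% DMSO; mRNA measured by TaqMan qRT-PCR, normalized to ACTB, GAPDH, POLR2A; bidirectional fitting versus DMSO.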

[2] = read-out: Forkhead box O1 (FOXO1), FOXO1 (gene 2308); experiment: LTEA_HepaRG_FOXO1: Life Technologies and Expression Analysis (LTEA) Assay for Forkhead box O1 (FOXO1) using HepaRG (AID 2283456)
Summary of the method: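 Differentiated HepaRG cells, in serum-free induction medium with 0.5% DMSO, exposed 48 h in duplicate to 8-point half-log series from 100 uM. FOXO1 mRNA measured by TaqMan qRT-PCR, normalized to ACTB, GAPDH, POLR2A; bidirectional fit versus DMSO.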

[3] = read-out: growth arrest and DNA damage 45 (GADD45A), GADD45A (gene 1647); experiment: LTEA_HepaRG_GADD45A: Life Technologies and Expression Analysis (LTEA) Assay for growth arrest and DNA damage 45 (GADD45A) using HepaRG (AID 2283458)
Summary of the method: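 Differentiated HepaRG cells were exposed in duplicate for 48 h in serum-free induction medium to 8-point half-log concentrations up to 100 uM in 0.5% DMSO. GADD45A mRNA was measured by TaqMan qRT-PCR, normalized to ACTB, GAPDH and POLR2A, with bidirectional fitting versus DMSO.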

[4] = read-out: Forkhead box O3 (FOXO3), FOXO3 (gene 2309); experiment: LTEA_HepaRG_FOXO3: Life Technologies and Expression Analysis (LTEA) Assay for Forkhead box O3 (FOXO3) using HepaRG (AID 2283459)
Summary of the method: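 Differentiated human HepaRG cells, 48 h post-plating, exposed in duplicate for 48 h in serum-free induction medium; 8-point half-log series from 100 uM in 0.5% DMSO. FOXO3 mRNA by TaqMan qRT-PCR, normalized to ACTB/GAPDH/POLR2A; bidirectional fit versus DMSO.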

[5] = read-out: ABC Transporter (ABCB1), ABCB1 (gene 5243); experiment: LTEA_HepaRG_ABCB1: Life Technologies and Expression Analysis (LTEA) Assay for ABC Transporter (ABCB1) using HepaRG (AID 2283460)
Summary of the method: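 HepaRG cells exposed in duplicate for 48 h in serum-free induction medium to eight half-log concentrations up to 100 uM in 0.5% DMSO. ABCB1 mRNA quantified by qRT-PCR, normalised to ACTB, GAPDH and POLR2A; fitted bidirectionally versus DMSO.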

[6] = read-out: growth arrest and DNA damage 45 (GADD45B), GADD45B (gene 4616); experiment: LTEA_HepaRG_GADD45B: Life Technologies and Expression Analysis (LTEA) Assay for growth arrest and DNA damage 45 (GADD45B) using HepaRG (AID 2283461)
Summary of the method: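 Differentiated human HepaRG cells in serum-free induction medium exposed 48 h in duplicate to eight concentrations, top 100 uM, half-log steps, 0.5% DMSO. GADD45B mRNA by TaqMan qRT-PCR, normalized to ACTB, GAPDH, POLR2A; bidirectional fit versus DMSO.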

[7] = read-out: ABC Transporter (ABCC3), ABCC3 (gene 8714); experiment: LTEA_HepaRG_ABCC3: Life Technologies and Expression Analysis (LTEA) Assay for ABC Transporter (ABCC3) using HepaRG (AID 2283462)
Summary of the method: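 Differentiated human HepaRG cells exposed 48 h in serum-free induction medium, 0.5% DMSO vehicle, 8-point half-log series to 100 uM in duplicate. ABCC3 mRNA by qRT-PCR, normalised to ACTB, GAPDH, POLR2A; bidirectional fit vs DMSO.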

[8] = read-out: ABC Transporter (ABCB11), ABCB11 (gene 8647); experiment: LTEA_HepaRG_ABCB11: Life Technologies and Expression Analysis (LTEA) Assay for ABC Transporter (ABCB11) using HepaRG (AID 2283463)
Summary of the method: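 Differentiated human HepaRG cells in serum-free induction medium, dosed in duplicate for 48 h. Eight-point half-log series from 100 uM in 0.5% DMSO; ABCB11 mRNA by qRT-PCR, normalized to ACTB, GAPDH, POLR2A, fitted bidirectionally versus DMSO.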

[9] = read-out: ABC Transporter (ABCC2), ABCC2 (gene 1244); experiment: LTEA_HepaRG_ABCC2: Life Technologies and Expression Analysis (LTEA) Assay for ABC Transporter (ABCC2) using HepaRG (AID 2283464)
Summary of the method: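 Differentiated HepaRG cells in serum-free induction medium exposed 48 h to eight half-log concentrations up to 100 uM, 0.5% DMSO, in duplicate. ABCC2 mRNA measured by qRT-PCR (TaqMan, Fluidigm), normalized to ACTB, GAPDH and POLR2A. Fitted in both directions against DMSO.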

[10] = read-out: Broad substrate specificity ATP-binding cassette transporter ABCG2 (Homo sapiens) (UniProt Q9UNQ0); experiment: LTEA_HepaRG_ABCG2: Life Technologies and Expression Analysis (LTEA) Assay for ABC Transporter (ABCG2) using HepaRG (AID 2283465)
Summary of the method: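 Differentiated HepaRG cells were exposed for 48 h in serum-free induction medium to 8 half-log concentrations, top 100 uM, in 0.5% DMSO. ABCG2 mRNA was measured by qRT-PCR, normalized to ACTB, GAPDH and POLR2A, with bidirectional fitting versus DMSO.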

[11] = read-out: ATP-citrate lyase (ACLY), ACLY (gene 47); experiment: LTEA_HepaRG_ACLY: Life Technologies and Expression Analysis (LTEA) Assay for ATP-citrate lyase (ACLY) using HepaRG (AID 2283466)
Summary of the method: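 Differentiated HepaRG cells exposed 48 h in serum-free induction medium to eight half-log concentrations up to 100 uM in 0.5% DMSO, duplicates. Transcript measured by Fluidigm TaqMan qRT-PCR, normalized to ACTB, GAPDH, POLR2A; bidirectional fit versus DMSO.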

[12] = read-out: Peroxisomal acyl-coenzyme A oxidase 1 (ACOX1) gene, ACOX1 (gene 51); experiment: LTEA_HepaRG_ACOX1: Life Technologies and Expression Analysis (LTEA) Assay for Peroxisomal acyl-coenzyme A oxidase 1 (ACOX1) gene using HepaRG (AID 2283467)
Summary of the method: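 HepaRG cells, plated 48 h then switched to serum-free induction medium, were exposed in duplicate for 48 h to 8-point half-log concentrations up to 100 uM in 0.5% DMSO. ACOX1 mRNA was measured by qRT-PCR, normalized to ACTB/GAPDH/POLR2A, and fitted bidirectionally versus DMSO.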

[13] = read-out: Alkaline Phosphatase, Placental (ALPP) gene, ALPP (gene 250); experiment: LTEA_HepaRG_ALPP: Life Technologies and Expression Analysis (LTEA) Assay for Alkaline Phosphatase, Placental (ALPP) gene using HepaRG (AID 2283468)
Summary of the method: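 HepaRG cells plated 48 h, then exposed in duplicate for 48 h in serum-free induction medium to 8-point half-log series from 100 uM in 0.5% DMSO. ALPP mRNA by TaqMan qRT-PCR, normalized to ACTB/GAPDH/POLR2A; bidirectional fit versus DMSO.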

[14] = read-out: Bcl-2 (BAD) gene, BAD (gene 572); experiment: LTEA_HepaRG_BAD: Life Technologies and Expression Analysis (LTEA) Assay for Bcl-2 (BAD) gene using HepaRG (AID 2283469)
Summary of the method: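 Differentiated HepaRG cells were exposed in duplicate in 0.5% DMSO for 48 h to eight-point half-log concentrations up to 100 uM. BAD mRNA was measured by Fluidigm TaqMan qRT-PCR, normalized to ACTB, GAPDH and POLR2A, and fitted bidirectionally against DMSO.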

[15] = read-out: Bcl-2 (BAX) gene, BAX (gene 581); experiment: LTEA_HepaRG_BAX: Life Technologies and Expression Analysis (LTEA) Assay for Bcl-2 (BAX) gene using HepaRG (AID 2283470)
Summary of the method: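 Differentiated human HepaRG cells, plated 48 h then switched to serum-free induction medium, were exposed 48 h to 8 half-log concentrations up to 100 uM in 0.5% DMSO; BAX mRNA measured by qRT-PCR, normalized to ACTB, GAPDH, POLR2A.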

[16] = read-out: adenosine kinase (ADK) gene, ADK (gene 132); experiment: LTEA_HepaRG_ADK: Life Technologies and Expression Analysis (LTEA) Assay for adenosine kinase (ADK) gene using HepaRG (AID 2283471)
Summary of the method: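 HepaRG (human liver), 48 h chemical exposure, 8-pt half-log series, top 100 uM, 0.5% DMSO vehicle. Readout: ADK mRNA by qRT-PCR vs housekeeping genes; bidirectional curve fit relative to DMSO baseline.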

[17] = read-out: Alpha-fetoprotein (AFP) gene, AFP (gene 174); experiment: LTEA_HepaRG_AFP: Life Technologies and Expression Analysis (LTEA) Assay for Alpha-fetoprotein (AFP) gene using HepaRG (AID 2283472)
Summary of the method: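 Human HepaRG cells plated 48 h, then switched to serum-free induction medium and exposed in duplicate for 48 h to 8-point half-log series from 100 uM in 0.5% DMSO. AFP mRNA by qRT-PCR, normalized to ACTB, GAPDH, POLR2A; bidirectional fit versus DMSO.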

[18] = read-out: BCL2L11 (gene 10018); experiment: LTEA_HepaRG_BCL2L11: Life Technologies and Expression Analysis (LTEA) Assay for Bcl-2 (BCL2L11) gene using HepaRG (AID 2283473)
Summary of the method: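 Differentiated human HepaRG cells were exposed 48 h in serum-free induction medium to eight half-log concentrations up to 100 uM in 0.5% DMSO, in duplicate. BCL2L11 mRNA was quantified by TaqMan qRT-PCR, normalized to ACTB, GAPDH and POLR2A; induction or repression fitted versus DMSO.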

[19] = read-out: Apolipoprotein A-V (APOA5) gene, APOA5 (gene 116519); experiment: LTEA_HepaRG_APOA5: Life Technologies and Expression Analysis (LTEA) Assay for Apolipoprotein A-V (APOA5) gene using HepaRG (AID 2283474)
Summary of the method: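 Differentiated HepaRG cells in serum-free induction medium, exposed 48 h in duplicate to eight half-log concentrations topping at 100 uM (0.5% DMSO). APOA5 mRNA by Fluidigm TaqMan qRT-PCR, normalized to ACTB, GAPDH and POLR2A; bidirectional fit versus DMSO.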

[20] = read-out: Apoptosis regulator Bcl-2 (Homo sapiens) (UniProt P10415); experiment: LTEA_HepaRG_BCL2: Life Technologies and Expression Analysis (LTEA) Assay for Bcl-2 gene using HepaRG (AID 2283475)
Summary of the method: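 Differentiated HepaRG cells in serum-free induction medium were exposed for 48 h to eight half-log concentrations up to 100 uM in 0.5% DMSO, in duplicate. BCL2 mRNA was quantified by TaqMan qRT-PCR normalised to ACTB, GAPDH and POLR2A, with bidirectional fitting versus DMSO.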

Measured: outcome

Chain of Apoptosis regulator Bcl-2 (Homo sapiens) (P10415 whole entry, looked up): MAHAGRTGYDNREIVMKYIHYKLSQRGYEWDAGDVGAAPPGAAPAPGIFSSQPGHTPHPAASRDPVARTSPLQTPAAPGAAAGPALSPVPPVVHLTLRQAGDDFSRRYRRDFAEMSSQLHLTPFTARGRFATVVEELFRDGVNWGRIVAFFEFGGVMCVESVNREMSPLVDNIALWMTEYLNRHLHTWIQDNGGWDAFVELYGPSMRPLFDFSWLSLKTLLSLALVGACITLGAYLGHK
Chain of Broad substrate specificity ATP-binding cassette transporter ABCG2 (Homo sapiens) (Q9UNQ0 whole entry, looked up): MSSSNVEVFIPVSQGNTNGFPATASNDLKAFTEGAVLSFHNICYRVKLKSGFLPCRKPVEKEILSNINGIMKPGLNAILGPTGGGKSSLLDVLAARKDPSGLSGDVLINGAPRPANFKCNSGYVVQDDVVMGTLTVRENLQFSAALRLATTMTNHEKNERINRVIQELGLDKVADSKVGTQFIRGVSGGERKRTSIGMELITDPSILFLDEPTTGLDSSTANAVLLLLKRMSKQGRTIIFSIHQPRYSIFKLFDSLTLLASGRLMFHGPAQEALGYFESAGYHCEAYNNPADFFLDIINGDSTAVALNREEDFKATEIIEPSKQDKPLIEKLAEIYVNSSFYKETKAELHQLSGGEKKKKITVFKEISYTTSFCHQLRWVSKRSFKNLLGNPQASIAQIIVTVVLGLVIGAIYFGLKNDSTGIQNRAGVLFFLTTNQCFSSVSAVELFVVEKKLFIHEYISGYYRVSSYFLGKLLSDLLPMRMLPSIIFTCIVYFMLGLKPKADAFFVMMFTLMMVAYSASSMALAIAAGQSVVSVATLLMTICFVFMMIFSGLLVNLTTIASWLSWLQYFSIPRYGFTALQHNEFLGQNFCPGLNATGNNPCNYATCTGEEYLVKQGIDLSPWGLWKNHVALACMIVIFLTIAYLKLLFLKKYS

N#CCCCCC#N
inactive: all assays above

— PubChem BioAssay (EPA / NIEHS)
